The sample as a whole holds a higher share of the strongest signals than the screen did.

Common to all, as to assay: glycan array binding signal (z-score within array); higher = stronger binding
Conditions in all cases: glycan notation: IUPAC condensed, linker removed

Assay [1] has as its target Fuc(a1-2)Gal(b1-3)[Fuc(a1-4)]GlcNAc. Summed up:
(§1)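 Glycan array data were curated from 3228 arrays in the Consortium for Functional Glycomics database and kept only where the protein sequence was available. Glycan names were converted to IUPAC-condensed notation, and columns mapping to the same glycan were averaged. The binding signal is a within-array Z-score, averaged across arrays of the same protein sequence at different concentrations or buffers and across linkers. Negative Z-scores can be read as non-binding.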

Assay [2] has as its target Fuc(a1-2)[Gal(a1-3)]Gal(b1-4)[Fuc(a1-3)]GlcNAc. Summed up: as §1
Assay [3] deals with Fuc(a1-3)[Gal(b1-4)]GlcNAc(b1-3)Gal(b1-3)[Fuc(a1-4)]GlcNAc. Summed up: as §1
For assay [4], the target named is Fuc(a1-3)[Gal(b1-4)]GlcNAc(b1-4)Gal(b1-4)[Fuc(a1-3)]GlcNAc. Summed up:
as §1

The next assay concerns the target Fuc(a1-4)GlcNAc. Summed up: as §1
The target of assay [5] is Gal(a1-3)[Gal(a1-4)]Gal(b1-4)GlcNAc. Summed up:
as §1

Another assay concerns the target Gal(a1-4)GlcNAc. Summed up:
as §1

Another assay addresses Gal(b1-2)Gal. Summed up:
as §1

Assay [6] has as its target Gal(b1-4)GlcNAc(b1-6)[Gal(b1-3)]GalNAc. Summed up: as §1
The target in assay [7] is Man(a1-2)Man(a1-6)[Man(a1-3)]Man(a1-6)[Man(a1-2)Man(a1-2)Man(a1-3)]Man. Summed up:
as §1

Another assay concerns the target Man(a1-3)[Man(a1-6)]Man. Summed up:
as §1

In assay [8] the target is Man(a1-3)[Man(a1-6)]Man(a1-6)[Man(a1-2)Man(a1-3)]Man(b1-4)GlcNAc(b1-4)GlcNAc. Summed up: as §1
In assay [9] the target is Man(a1-3)[Man(a1-6)]Man(a1-6)[Man(a1-3)]Man. Summed up:
as §1

The target of assay [10] is Man(a1-3)[Man(a1-6)]Man(a1-6)[Man(a1-3)]Man(b1-4)GlcNAc(b1-4)GlcNAc. Summed up:
as §1

Assay [11] deals with Man(a1-3)[Man(a1-6)]Man(b1-4)GlcNAc(b1-4)GlcNAc. Summed up: as §1
Assay [12] concerns the target Neu5Ac(a2-3)Gal(b1-3)GalNAc6S. Summed up:
as §1

The target in assay [13] is Neu5Ac(a2-3)Gal6S(b1-4)GlcNAc. Summed up:
as §1

Assay [14] has as its target Neu5Ac(a2-3)[GalNAc(b1-4)]Gal(b1-4)Glc. Summed up:
as §1

The target of assay [15] is Neu5Ac(a2-3)[GalNAc(b1-4)]Gal(b1-4)GlcNAc. Summed up: as §1
Assay [16] addresses Neu5Ac(a2-6)Gal(b1-4)GlcNAc. Summed up: as §1
For assay [17], the target named is Neu5Ac(a2-6)Gal(b1-4)GlcNAc(b1-2)Man(a1-6)[Gal(b1-4)GlcNAc(b1-2)Man(a1-3)]Man(b1-4)GlcNAc(b1-4)GlcNAc. Summed up:
as §1

For assay [18], the target named is Neu5Ac(a2-8)Neu5Ac(a2-8)Neu5Ac(a2-8)Neu5Ac(a2-3)[GalNAc(b1-4)]Gal(b1-4)Glc. Summed up: as §1
The target in assay [19] is Neu5Gc(a2-3)Gal(b1-4)GlcNAc. Summed up: as §1
Another assay concerns the target Fuc(a1-2)Gal(b1-4)GlcNAc. Summed up:
as §1

The target in assay [20] is Fuc(a1-2)Gal(b1-4)GlcNAc(b1-2)Man(a1-6)[Gal(b1-4)GlcNAc(b1-2)Man(a1-3)]Man(b1-4)GlcNAc(b1-4)GlcNAc. Summed up:
as §1

Assay [21] deals with Fuc(a1-2)Gal(b1-4)GlcNAc(b1-3)Gal(b1-4)GlcNAc. Summed up: as §1
In assay [22] the target is Fuc(a1-2)[Gal(a1-3)]Gal(b1-3)GlcNAc. Summed up:
as §1

Another assay addresses Fuc(a1-3)GlcNAc. Summed up:
as §1

Assay [23] has as its target Fuc(a1-3)[Gal(b1-4)]GlcNAc(b1-4)Gal(b1-4)[Fuc(a1-3)]GlcNAc(b1-4)Gal(b1-4)[Fuc(a1-3)]GlcNAc. Summed up:
as §1

A further assay has as its target Gal(a1-3)Gal(b1-4)Glc. Summed up:
as §1

For the next assay, the target named is Gal(b1-4)Glc. Summed up: as §1
Assay [24] concerns the target Gal(b1-4)GlcNAc(b1-6)Gal(b1-4)GlcNAc. Summed up:
as §1

Another assay concerns the target Gal6S(b1-4)Glc. Summed up: as §1
In assay [25] the target is GalNAc(b1-3)Gal(a1-4)Gal(b1-4)GlcNAc. Summed up:
as §1

The target of the next assay is GalNAc(b1-3)GalNAc. Summed up: as §1
Assay [26] has as its target GlcNAc(a1-6)Gal(b1-4)GlcNAc. Summed up:
as §1

The next assay concerns the target Man(a1-2)Man(a1-3)Man. Summed up:
as §1

The target of assay [27] is Man(a1-2)Man(a1-3)[Man(a1-6)]Man(a1-6)[Man(a1-2)Man(a1-3)]Man(b1-4)GlcNAc(b1-4)GlcNAc. Summed up: as §1
For assay [28], the target named is Neu5Ac(a2-3)Gal(b1-3)GlcNAc(b1-3)Gal(b1-3)GlcNAc. Summed up: as §1
The target of assay [29] is Neu5Ac(a2-3)Gal(b1-3)GlcNAc6S. Summed up:
as §1

The target of assay [30] is Neu5Ac(a2-6)Gal(b1-4)GlcNAc(b1-2)Man(a1-3)[GlcNAc(b1-2)Man(a1-6)]Man(b1-4)GlcNAc(b1-4)GlcNAc. Summed up:
as §1

Assay [31] concerns the target Neu5Ac(a2-6)Gal(b1-4)GlcNAc(b1-2)Man(a1-3)[Neu5Ac(a2-6)Gal(b1-4)GlcNAc(b1-2)Man(a1-6)]Man(b1-4)GlcNAc(b1-4)GlcNAc. Summed up:
as §1

The target in assay [32] is Neu5Gc(a2-3)Gal(b1-3)GlcNAc. Summed up: as §1
In assay [33] the target is Neu5Gc(b2-6)Gal(b1-4)GlcNAc. Summed up: as §1

B1: HFR-1 (Triticum aestivum) (protein)
chain: MSPQSFTLETTTTTPAAKGSDPSYFQSAPACHEMIQHKELLLHLYAYQNVQKTPDANQAVIVESKRPECFGILAANDWTVYDGPAHNANLVAHAQGLHLGASMAKENWFICFNMVFVNQRFTGSSFKVMGDFQGTAHNGEWAIVGGTGEFAYAQGVIAFKKTQQSERNARMELHVRAMCLSFLRPLLSLGDGSAVAKIGPWGKMSGELLDIPSTPQRLERITIRHGVVIDSLAFSFIDKAGEPYNVGPWGGRRGDNKDTIELAPSEIVTEVSGTVGIFAEDNVEYNAIASLTITTNHRPYGPFGETQSTPFSVPVQDNNNIVGFFACAGKYVEALGVYVRSPVST
As to B1, the “glycan array binding signal (z-score)” value in assay [1] was -0.201; in [2], -0.225; in assay [3], -0.224; in assay [4], -0.165; in the assay with Fuc(a1-4)GlcNAc, -0.057; in assay [5], -0.199. Besides, the “glycan array binding signal (z-score)” value was -0.22 with Gal(a1-4)GlcNAc; 0.042 in the assay with Gal(b1-2)Gal; -0.206 in assay [6]; -0.214 in [7]; 4.93 in the assay with Man(a1-3)[Man(a1-6)]Man; 6.43 in assay [8]. Besides, the “glycan array binding signal (z-score)” value in assay [9] was 7.26; in assay [10], 7.87; in assay [11] it was 5.48; in assay [12] it was -0.218; in [13], -0.213; in assay [14], -0.024. Besides, the “glycan array binding signal (z-score)” value in [15] was -0.165; in assay [16], -0.223; in assay [17], -0.222; in assay [18] it was 0.01; in assay [19], -0.221.

B2: Mannose Binding Protein (Lactobacillus plantarum) (protein)
chain: AERSEAALTHVDKDNFLKYFSLNGSATYDAKTGIVTITPNQNNQVGNFSLTSKIDMNKSFTLTGQVNLGSNPNGADGIGFAFHSGNTTDVGNAGGNLGIGGLQDAIGFKLDTWFNSYQAPSSDKNGSEISSTNSNGFGWNGDSANAPYGTFVKTSNQEISTANGSKVQRWWAQDTGESQALSKADIDGNFHDFVVNYDGATRTLTVSYTQASGKVLTWKTTVASSYQAMAMVVSASTGAAKNLQQFKLTSFDFQEAATVNVKYVDTTGHQLAQG
B2: the “glycan array binding signal (z-score)” value in assay [1] was -0.167; with Fuc(a1-2)Gal(b1-4)GlcNAc, -0.102; in assay [20], -0.749; in assay [21], -0.358; in [22] it was -0.696; with Fuc(a1-3)GlcNAc it was -0.141. Further, the “glycan array binding signal (z-score)” value was -0.071 in [23]; 13.6 with Gal(a1-3)Gal(b1-4)Glc; -0.551 in [5]; -0.319 in the assay with Gal(b1-4)Glc; -0.654 in assay [24]; 0.521 with Gal6S(b1-4)Glc. The “glycan array binding signal (z-score)” value is 4.17 in assay [25]; 2.15 with GalNAc(b1-3)GalNAc; -0.056 in [26]; 3.36 in the assay with Man(a1-2)Man(a1-3)Man; 0.227 in [27]; 1.77 in [9]. Besides, the “glycan array binding signal (z-score)” value was -0.526 in assay [28]; -0.327 in assay [29]; -0.444 in assay [30]; -0.324 in assay [31]; -0.785 in assay [32]; 1.04 in assay [33].
